# In PMC7862700, “An all-to-all approach to the identification of sequence-specific readers for epigenetic DNA modifications on cytosine”:
# What was measured:
# Test in all cases: DAPPL (digital affinity profiling via proximity ligation, sequencing); 10 mM Tris-HCl pH 7.5, 50 mM NaCl, 1 mM DTT, 4% glycerol, room temperature, 30 min; GST-TFs on glutathione beads, 16-mer random dsDNA library, 0.1% formaldehyde crosslink after washing; high values mean tight binding
# [1] = target: T1, FLI1 (Homo sapiens, UniProt Q01543 1-452); details: protein: recombinant; tags: N-terminal GST; dsDNA, one strand shown
# T1 sequence: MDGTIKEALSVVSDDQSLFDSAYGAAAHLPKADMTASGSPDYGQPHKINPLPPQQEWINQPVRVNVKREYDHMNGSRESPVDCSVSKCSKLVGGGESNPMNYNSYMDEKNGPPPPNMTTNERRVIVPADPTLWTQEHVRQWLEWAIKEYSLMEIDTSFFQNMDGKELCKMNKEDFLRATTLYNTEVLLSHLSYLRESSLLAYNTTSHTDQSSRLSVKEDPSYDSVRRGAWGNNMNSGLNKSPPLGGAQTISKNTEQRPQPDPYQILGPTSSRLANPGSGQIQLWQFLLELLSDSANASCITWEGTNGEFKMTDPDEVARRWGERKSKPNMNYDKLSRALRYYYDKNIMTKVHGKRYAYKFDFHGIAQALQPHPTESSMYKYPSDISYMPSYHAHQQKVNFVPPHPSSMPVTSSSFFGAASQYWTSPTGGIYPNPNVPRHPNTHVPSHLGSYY
# Procedure, shortened: (§1)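 GST fusions of human transcription factors were expressed in yeast and captured with glutathione beads. Once given DNA barcodes and pooled alongside a tag-only sample, they were incubated for 30 min at room temperature with 200 nmole of a random double-stranded 16-mer DNA library in Tris/NaCl/DTT/glycerol buffer, then washed, crosslinked (0.1% formaldehyde), proximity-ligated, PCR-amplified and sequenced on an Illumina NextSeq500. The binding signal of each hexamer is its read frequency for a factor divided by its frequency for the tag-only sample.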
# [2] = target: T2, ELK1 (Homo sapiens, UniProt P19419 1-428); details: protein: recombinant; tags: N-terminal GST; dsDNA, one strand shown
# T2 sequence: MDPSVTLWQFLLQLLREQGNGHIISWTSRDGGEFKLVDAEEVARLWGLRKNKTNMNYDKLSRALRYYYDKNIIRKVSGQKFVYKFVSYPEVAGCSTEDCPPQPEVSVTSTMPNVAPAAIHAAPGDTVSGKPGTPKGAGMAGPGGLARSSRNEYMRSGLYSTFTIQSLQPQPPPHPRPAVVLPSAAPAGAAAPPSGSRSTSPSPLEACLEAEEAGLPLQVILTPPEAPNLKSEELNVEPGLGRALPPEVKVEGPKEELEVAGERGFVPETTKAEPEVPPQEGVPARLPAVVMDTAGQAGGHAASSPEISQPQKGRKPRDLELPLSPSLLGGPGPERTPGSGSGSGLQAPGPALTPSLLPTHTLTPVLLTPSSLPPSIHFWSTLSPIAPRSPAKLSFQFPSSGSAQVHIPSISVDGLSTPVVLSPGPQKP
# Procedure, shortened: as §1
# [3] = target: T3, GABPA (Homo sapiens, UniProt Q06546 1-454); details: protein: recombinant; tags: N-terminal GST; dsDNA, one strand shown
# T3 sequence: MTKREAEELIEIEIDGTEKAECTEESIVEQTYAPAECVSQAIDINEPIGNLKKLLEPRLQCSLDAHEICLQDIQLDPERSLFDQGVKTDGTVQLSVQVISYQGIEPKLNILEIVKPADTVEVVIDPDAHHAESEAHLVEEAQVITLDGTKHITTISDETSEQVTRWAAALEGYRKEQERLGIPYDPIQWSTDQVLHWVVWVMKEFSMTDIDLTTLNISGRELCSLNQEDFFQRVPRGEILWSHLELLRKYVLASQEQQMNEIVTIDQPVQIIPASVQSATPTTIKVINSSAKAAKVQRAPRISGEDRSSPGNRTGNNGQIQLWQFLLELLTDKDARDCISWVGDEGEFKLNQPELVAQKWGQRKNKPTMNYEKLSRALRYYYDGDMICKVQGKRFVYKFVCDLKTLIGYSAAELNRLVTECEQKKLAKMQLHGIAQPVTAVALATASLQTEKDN
# Procedure, shortened: as §1
# [4] = target: T4, ERG (Homo sapiens, UniProt P11308 1-479); details: protein: recombinant; tags: N-terminal GST; dsDNA, one strand shown
# T4 sequence: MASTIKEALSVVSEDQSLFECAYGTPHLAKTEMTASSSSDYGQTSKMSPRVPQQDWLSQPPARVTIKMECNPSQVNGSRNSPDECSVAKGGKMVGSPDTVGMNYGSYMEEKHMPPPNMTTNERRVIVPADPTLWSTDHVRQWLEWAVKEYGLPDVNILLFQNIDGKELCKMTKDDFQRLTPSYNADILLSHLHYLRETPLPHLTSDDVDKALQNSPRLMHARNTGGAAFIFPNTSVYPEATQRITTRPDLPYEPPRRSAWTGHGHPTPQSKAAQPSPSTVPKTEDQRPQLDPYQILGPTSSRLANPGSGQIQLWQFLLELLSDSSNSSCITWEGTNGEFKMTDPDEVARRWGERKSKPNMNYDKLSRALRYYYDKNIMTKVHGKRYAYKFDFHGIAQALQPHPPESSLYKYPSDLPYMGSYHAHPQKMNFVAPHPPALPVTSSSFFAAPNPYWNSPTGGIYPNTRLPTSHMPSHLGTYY
# Procedure, shortened: as §1
# [5] = target: ELF1 (Homo sapiens, UniProt P32519 1-619); details: protein: recombinant; tags: N-terminal GST; dsDNA, one strand shown
# Chain of ELF1 (P32519 whole entry): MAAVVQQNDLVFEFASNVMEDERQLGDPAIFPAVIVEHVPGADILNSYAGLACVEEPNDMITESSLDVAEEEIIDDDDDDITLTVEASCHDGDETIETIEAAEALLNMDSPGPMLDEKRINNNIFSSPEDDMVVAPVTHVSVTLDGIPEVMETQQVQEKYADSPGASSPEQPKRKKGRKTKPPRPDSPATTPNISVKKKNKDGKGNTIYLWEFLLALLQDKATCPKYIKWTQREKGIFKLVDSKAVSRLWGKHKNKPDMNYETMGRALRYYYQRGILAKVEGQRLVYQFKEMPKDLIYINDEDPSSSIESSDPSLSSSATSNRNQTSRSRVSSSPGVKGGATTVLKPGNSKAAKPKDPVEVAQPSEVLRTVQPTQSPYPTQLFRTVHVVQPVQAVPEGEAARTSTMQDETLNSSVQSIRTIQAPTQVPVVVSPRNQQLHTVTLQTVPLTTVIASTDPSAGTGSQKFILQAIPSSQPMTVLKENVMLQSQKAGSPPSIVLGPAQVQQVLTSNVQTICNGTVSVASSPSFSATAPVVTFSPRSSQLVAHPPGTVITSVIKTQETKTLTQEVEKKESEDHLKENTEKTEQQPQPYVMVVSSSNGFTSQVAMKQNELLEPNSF
# Procedure, shortened: as §1
# [6] = target: T5, EHF (Homo sapiens, UniProt Q9NZC4 1-300); details: protein: recombinant; tags: N-terminal GST; dsDNA, one strand shown
# T5 sequence: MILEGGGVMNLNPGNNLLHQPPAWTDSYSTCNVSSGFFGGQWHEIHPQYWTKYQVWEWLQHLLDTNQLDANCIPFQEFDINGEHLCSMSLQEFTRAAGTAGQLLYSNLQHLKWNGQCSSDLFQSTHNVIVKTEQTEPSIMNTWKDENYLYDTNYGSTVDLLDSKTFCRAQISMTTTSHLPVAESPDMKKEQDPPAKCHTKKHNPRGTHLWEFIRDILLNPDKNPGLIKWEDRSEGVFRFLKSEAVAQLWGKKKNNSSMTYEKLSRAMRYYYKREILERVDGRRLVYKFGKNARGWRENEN
# Procedure, shortened: as §1
# [7] = target: SPI1 (Homo sapiens, UniProt P17947 1-270); details: protein: recombinant; tags: N-terminal GST; dsDNA, one strand shown
# Procedure, shortened: as §1
# [8] = target: SPIB (Homo sapiens, UniProt Q01892 1-262); details: protein: recombinant; tags: N-terminal GST; dsDNA, one strand shown
# Chain of SPIB (Q01892 whole entry): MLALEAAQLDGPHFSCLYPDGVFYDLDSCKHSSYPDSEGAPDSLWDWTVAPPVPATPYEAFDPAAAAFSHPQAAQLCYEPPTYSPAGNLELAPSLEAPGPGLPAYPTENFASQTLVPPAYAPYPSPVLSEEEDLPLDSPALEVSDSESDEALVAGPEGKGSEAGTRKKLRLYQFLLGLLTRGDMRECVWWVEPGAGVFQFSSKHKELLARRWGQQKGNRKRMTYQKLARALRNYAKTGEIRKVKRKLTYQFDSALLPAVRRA
# Procedure, shortened: as §1
# [9] = target: T6, ELK3 (Homo sapiens, UniProt P41970 1-407); details: protein: recombinant; tags: N-terminal GST; dsDNA, one strand shown
# T6 sequence: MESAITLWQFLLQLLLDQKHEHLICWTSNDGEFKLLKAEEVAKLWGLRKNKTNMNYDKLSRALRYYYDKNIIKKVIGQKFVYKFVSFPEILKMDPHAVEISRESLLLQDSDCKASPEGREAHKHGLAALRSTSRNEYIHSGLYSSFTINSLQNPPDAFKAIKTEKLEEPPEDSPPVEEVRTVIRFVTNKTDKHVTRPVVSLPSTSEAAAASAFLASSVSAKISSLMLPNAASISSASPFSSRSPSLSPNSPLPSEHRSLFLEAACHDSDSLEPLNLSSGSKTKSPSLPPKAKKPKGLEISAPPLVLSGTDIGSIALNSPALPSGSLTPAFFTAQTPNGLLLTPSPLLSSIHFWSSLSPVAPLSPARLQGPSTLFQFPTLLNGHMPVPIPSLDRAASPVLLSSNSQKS
# Procedure, shortened: as §1
# [10] = target: T7, FEV (Homo sapiens, UniProt Q99581 1-238); details: protein: recombinant; tags: N-terminal GST; dsDNA, one strand shown
# T7 sequence: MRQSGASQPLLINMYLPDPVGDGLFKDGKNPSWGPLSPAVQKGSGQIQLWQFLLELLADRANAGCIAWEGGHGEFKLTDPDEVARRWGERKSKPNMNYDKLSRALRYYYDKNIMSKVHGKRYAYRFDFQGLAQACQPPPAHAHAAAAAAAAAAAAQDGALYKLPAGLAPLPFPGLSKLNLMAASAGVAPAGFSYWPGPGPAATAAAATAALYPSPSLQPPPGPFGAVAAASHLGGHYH
# Procedure, shortened: as §1
# [11] = target: ETV5 (Homo sapiens, UniProt P41161 1-510); details: protein: recombinant; tags: N-terminal GST; dsDNA, one strand shown
# Chain of ETV5 (P41161 whole entry): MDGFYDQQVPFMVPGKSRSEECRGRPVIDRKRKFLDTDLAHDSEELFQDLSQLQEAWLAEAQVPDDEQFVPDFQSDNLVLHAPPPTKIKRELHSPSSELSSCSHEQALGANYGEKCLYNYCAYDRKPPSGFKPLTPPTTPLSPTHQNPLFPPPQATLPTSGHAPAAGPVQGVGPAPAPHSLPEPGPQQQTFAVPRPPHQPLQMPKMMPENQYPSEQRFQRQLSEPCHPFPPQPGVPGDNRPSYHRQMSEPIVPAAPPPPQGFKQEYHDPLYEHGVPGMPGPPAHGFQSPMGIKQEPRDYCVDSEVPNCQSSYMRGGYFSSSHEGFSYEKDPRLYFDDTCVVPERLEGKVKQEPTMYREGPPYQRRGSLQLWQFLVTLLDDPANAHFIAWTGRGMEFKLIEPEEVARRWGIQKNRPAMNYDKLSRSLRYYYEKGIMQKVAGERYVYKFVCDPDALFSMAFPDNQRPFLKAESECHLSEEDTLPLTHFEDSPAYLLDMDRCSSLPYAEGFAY
# Procedure, shortened: as §1
# [12] = target: HSF1 (Homo sapiens, UniProt Q00613 1-529); details: protein: recombinant; tags: N-terminal GST; chain copies: 3; dsDNA, one strand shown
# Chain of HSF1 (Q00613 whole entry): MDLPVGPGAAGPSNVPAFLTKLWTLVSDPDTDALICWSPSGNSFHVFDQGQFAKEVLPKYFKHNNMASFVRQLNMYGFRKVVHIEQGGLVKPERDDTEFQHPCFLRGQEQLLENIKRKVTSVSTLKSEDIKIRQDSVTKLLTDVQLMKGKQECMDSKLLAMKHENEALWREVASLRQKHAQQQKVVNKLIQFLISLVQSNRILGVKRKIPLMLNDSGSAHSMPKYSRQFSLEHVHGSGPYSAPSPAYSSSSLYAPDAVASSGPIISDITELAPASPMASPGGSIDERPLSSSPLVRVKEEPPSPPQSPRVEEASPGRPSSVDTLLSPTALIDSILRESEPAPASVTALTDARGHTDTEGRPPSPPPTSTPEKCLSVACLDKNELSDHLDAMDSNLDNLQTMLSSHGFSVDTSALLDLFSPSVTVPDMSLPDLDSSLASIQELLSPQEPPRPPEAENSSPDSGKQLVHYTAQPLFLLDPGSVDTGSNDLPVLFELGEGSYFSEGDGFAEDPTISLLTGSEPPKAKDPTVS
# Procedure, shortened: as §1
# [13] = target: T8, SPIC (Homo sapiens, UniProt Q8N5J4 1-248); details: protein: recombinant; tags: N-terminal GST; dsDNA, one strand shown
# T8 sequence: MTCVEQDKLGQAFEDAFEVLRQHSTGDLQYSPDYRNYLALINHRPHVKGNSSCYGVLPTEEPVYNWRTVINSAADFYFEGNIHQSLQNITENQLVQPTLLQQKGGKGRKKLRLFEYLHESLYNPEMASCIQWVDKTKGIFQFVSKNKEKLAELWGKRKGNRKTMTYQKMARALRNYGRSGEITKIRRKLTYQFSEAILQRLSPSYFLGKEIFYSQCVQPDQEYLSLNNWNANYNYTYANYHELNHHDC
# Procedure, shortened: as §1
# [14] = target: ELF4 (Homo sapiens, UniProt Q99607 1-663); details: protein: recombinant; tags: N-terminal GST; dsDNA, one strand shown
# Chain of ELF4 (Q99607 whole entry): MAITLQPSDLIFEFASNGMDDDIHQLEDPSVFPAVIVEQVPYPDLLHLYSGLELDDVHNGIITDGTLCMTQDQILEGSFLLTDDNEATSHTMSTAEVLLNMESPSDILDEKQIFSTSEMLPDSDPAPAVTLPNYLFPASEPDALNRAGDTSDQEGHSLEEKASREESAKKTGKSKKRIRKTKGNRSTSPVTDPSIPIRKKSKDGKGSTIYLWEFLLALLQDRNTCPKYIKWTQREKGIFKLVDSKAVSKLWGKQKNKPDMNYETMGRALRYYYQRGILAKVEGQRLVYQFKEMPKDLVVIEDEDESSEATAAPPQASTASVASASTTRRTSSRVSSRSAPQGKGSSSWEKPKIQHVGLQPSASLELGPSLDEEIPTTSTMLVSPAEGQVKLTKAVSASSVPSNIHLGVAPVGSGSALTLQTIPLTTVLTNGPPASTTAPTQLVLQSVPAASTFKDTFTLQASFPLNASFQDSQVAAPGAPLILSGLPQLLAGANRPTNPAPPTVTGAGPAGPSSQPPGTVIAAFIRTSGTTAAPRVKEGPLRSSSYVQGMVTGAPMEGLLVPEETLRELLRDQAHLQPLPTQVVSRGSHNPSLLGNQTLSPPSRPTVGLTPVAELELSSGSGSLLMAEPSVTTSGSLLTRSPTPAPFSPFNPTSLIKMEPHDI
# Procedure, shortened: as §1
# [15] = target: T9, ELK4 (Homo sapiens, UniProt P28324-2 1-405); details: protein: recombinant; tags: N-terminal GST; dsDNA, one strand shown
# T9 sequence: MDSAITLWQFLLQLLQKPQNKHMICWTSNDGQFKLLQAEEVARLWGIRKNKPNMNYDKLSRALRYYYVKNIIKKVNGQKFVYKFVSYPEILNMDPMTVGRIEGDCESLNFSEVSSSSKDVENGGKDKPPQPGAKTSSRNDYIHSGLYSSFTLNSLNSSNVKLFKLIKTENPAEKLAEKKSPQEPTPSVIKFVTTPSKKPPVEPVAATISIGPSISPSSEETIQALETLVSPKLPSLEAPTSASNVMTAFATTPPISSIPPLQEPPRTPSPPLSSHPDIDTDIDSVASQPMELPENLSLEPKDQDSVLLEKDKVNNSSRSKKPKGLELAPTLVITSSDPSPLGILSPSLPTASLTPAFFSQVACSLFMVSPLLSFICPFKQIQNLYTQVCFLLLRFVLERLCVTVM
# Procedure, shortened: as §1
# [16] = target: T10, ETV2 (Homo sapiens, UniProt O00321 1-342); details: protein: recombinant; tags: N-terminal GST; dsDNA, one strand shown
# T10 sequence: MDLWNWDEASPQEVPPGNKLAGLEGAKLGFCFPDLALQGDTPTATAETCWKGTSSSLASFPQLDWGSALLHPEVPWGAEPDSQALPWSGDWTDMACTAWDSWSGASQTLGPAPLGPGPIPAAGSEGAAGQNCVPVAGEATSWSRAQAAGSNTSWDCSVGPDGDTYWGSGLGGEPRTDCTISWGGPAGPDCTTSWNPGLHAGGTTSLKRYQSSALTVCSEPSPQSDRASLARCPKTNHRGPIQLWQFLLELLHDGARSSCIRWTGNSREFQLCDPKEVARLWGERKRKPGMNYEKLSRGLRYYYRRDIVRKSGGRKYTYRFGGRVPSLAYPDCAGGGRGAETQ
# Procedure, shortened: as §1
# [17] = target: T11, ELF3 (Homo sapiens, UniProt P78545 1-371); details: protein: recombinant; tags: N-terminal GST; dsDNA, one strand shown
# T11 sequence: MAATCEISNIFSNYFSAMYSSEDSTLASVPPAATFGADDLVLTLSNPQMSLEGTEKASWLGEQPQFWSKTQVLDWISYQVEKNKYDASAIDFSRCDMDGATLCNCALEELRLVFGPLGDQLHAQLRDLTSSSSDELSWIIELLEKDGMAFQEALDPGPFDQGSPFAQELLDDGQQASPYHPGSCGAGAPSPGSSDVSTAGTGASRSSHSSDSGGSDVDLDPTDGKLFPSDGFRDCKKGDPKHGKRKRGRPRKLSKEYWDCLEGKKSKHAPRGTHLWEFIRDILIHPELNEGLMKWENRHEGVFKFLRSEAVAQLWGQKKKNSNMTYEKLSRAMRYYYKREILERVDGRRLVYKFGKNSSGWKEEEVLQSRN
# Procedure, shortened: as §1
# [18] = target: CRX (Homo sapiens, UniProt O43186 1-299); details: protein: recombinant; tags: N-terminal GST; dsDNA, one strand shown
# Chain of CRX (O43186 whole entry): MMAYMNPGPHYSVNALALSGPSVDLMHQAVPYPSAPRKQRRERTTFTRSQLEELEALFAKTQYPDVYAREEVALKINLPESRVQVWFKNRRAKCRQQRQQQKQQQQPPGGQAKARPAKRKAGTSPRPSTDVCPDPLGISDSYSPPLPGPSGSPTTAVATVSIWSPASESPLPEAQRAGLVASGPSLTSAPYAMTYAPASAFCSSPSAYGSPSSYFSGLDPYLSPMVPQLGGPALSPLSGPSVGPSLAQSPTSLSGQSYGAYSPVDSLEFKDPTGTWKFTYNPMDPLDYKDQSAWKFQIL
# Procedure, shortened: as §1
# [19] = target: ETV1 (Homo sapiens, UniProt P50549 1-477); details: protein: recombinant; tags: N-terminal GST; dsDNA, one strand shown
# Chain of ETV1 (P50549 whole entry): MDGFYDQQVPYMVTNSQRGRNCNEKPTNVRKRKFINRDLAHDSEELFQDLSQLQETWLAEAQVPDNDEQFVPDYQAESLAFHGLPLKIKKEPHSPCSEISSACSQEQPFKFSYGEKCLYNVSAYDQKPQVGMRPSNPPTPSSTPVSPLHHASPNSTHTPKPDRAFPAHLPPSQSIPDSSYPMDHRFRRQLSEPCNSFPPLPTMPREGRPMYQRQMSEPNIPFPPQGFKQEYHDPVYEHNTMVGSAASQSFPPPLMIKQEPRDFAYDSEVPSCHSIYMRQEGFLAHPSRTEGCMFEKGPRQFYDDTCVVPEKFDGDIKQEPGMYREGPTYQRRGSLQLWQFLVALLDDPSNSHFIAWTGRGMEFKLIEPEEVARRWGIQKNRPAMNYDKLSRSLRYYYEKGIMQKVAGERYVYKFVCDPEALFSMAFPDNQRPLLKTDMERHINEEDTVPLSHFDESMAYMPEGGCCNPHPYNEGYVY
# Procedure, shortened: as §1
sequence,measurement,setting,value
ATGCCC,binding signal,[1],"1.38 fold enrichment (6-mer frequency, TF over GST control)"
same,binding signal,[2],"1.38 fold enrichment (6-mer frequency, TF over GST control)"
same,binding signal,[3],"1.33 fold enrichment (6-mer frequency, TF over GST control)"
same,binding signal,[4],"1.28 fold enrichment (6-mer frequency, TF over GST control)"
same,binding signal,[5],"1.32 fold enrichment (6-mer frequency, TF over GST control)"
same,binding signal,[6],"1.26 fold enrichment (6-mer frequency, TF over GST control)"
same,binding signal,[7],"1.2 fold enrichment (6-mer frequency, TF over GST control)"
same,binding signal,[8],"1.23 fold enrichment (6-mer frequency, TF over GST control)"
same,binding signal,[9],"1.2 fold enrichment (6-mer frequency, TF over GST control)"
same,binding signal,[10],"1.34 fold enrichment (6-mer frequency, TF over GST control)"
same,binding signal,[11],"1.28 fold enrichment (6-mer frequency, TF over GST control)"
same,binding signal,[12],"1.19 fold enrichment (6-mer frequency, TF over GST control)"
same,binding signal,[13],"1.54 fold enrichment (6-mer frequency, TF over GST control)"
same,binding signal,[14],"1.33 fold enrichment (6-mer frequency, TF over GST control)"
same,binding signal,[15],"1.36 fold enrichment (6-mer frequency, TF over GST control)"
same,binding signal,[16],"1.26 fold enrichment (6-mer frequency, TF over GST control)"
same,binding signal,[17],"1.34 fold enrichment (6-mer frequency, TF over GST control)"
same,binding signal,[18],"1.12 fold enrichment (6-mer frequency, TF over GST control)"
same,binding signal,[19],"1.31 fold enrichment (6-mer frequency, TF over GST control)"
